Measurements reported in PubChem BioAssay (NCATS).
Where “and” joins values, the source holds several entries; their conditions need not be identical. Equal entries are not always repeated. Records with an inconclusive call do not appear. A call without a number means that no potency is given here. Where a structure was tested more than once in an assay, its records may differ in their call. Calls of active or inactive are those of the source. Unless noted, calls follow the shape of the dose curve; as a rule, active = well fitted curve in the direction sought with a large enough effect; inconclusive = small, poorly fitted or top-dose-only effect, or another doubt; inactive = no such curve, though single readings can be large; an effect the other way counts as inactive or inconclusive.

Key:
[1] = Cell Viability - HUV-EC-C (AID 542);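 also: cells exposed to compound for 40 hours; nearly all actives have a fitted effect of over 35% in size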; also: potency is read from the fitted curve at half-maximal effect
Procedure, shortened: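 Luminescent ATP read-out (CellTiter-Glo, 20 min room temperature) after 40 hr compound treatment of HUV-EC-C cells at 37 °C. Concentration-response data fitted with the standard Hill equation to give AC50; tamoxifen and doxorubicin served as positive controls.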

[2] = Cellular Toxicity (caspase-3) NIH 3T3 (AID 666);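 also: caspase signal read after 16 h compound exposure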
Procedure, shortened: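 NIH 3T3, 1000 cells/well, 5 hr settle then 16 hr compound at 37°C; Caspase-Glo 3/7, 20 min RT, luminescence. DMSO = basal, 100 uM tamoxifen = 100%. Hill-equation AC50, qHTS.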

[3] = target: Cytochrome P450 3A4 (Homo sapiens) (UniProt P08684); assay: qHTS Assay for Inhibitors and Substrates of Cytochrome P450 3A4 (AID 884); also: nearly all actives have a fitted effect of over 50% in size; also: potency is read from the fitted curve at half-maximal effect
Procedure, shortened: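 Luminescent readout of luciferin produced by CYP3A4 (20 nM) dealkylation of Luciferin-PPXE, 25 uM (its KM). NADPH-driven reaction ran 60 min at RT after 10 min compound preincubation; data scaled to 57 uM ketoconazole as 100% inhibition.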

[4] = Cell Viability - LYMP2-026 (AID 989); also: nearly all actives have a fitted effect of over 50% in size
Procedure, shortened: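 qHTS cytotoxicity: 2500 cells/well, 5 hr 37 C, compound 24 hr 37 C, CellTiter-Glo 30 min RT, luminescence. Tetraoctylammonium bromide positive control. AC50 via standard Hill fit.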

[5] = target: Estrogen receptor (Homo sapiens) (UniProt P03372); assay: qHTS assay for small molecule antagonists of estrogen receptor alpha signaling (AID 588513; active = well fitted curve in the direction sought with a large enough effect in the signal ratio, with a control signal flat, not every such curve was filed as active; the % refers to the signal ratio)
Procedure, shortened: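 Antagonist-mode qHTS in ER-alpha-UAS-bla HEK 293 cells: compound titration, 0.5nM estradiol for 18 h, CCF4 fluorescence, Hill-derived IC50.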

[6] = target: Estrogen receptor (Homo sapiens) (UniProt P03372); assay: qHTS assay for small molecule agonists of estrogen receptor alpha signaling (AID 588514; calls by dose curve; also: nearly all actives have a fitted effect of over 70% in size; also: potency is read from the fitted curve at half-maximal effect)
Procedure, shortened: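 Read-out: CCF4 fluorescence from a beta-lactamase reporter in ER-alpha-UAS-bla HEK 293 cells after 18 hrs of compound exposure at 37 C. Normalized to 20 nM 17-beta-estradiol (100%) and DMSO (0%).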

[7] = target: Glucocorticoid receptor (Homo sapiens) (UniProt P04150); assay: qHTS assay for small molecule agonists of glucocorticoid receptor signaling (AID 588532; active = well fitted curve in the direction sought with a large enough effect in the signal ratio, with a control signal flat; the % refers to the signal ratio); conditions: HeLa MMTV-bla, beta-lactamase ratio, agonist, 18 h; stronger effect = higher value; percent of dexamethasone control, DMSO zero
Procedure, shortened: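 MMTV-bla HeLa, beta-lactamase reporter; medium with 1% charcoal/dextran-stripped FBS; cpds up to 92 uM, 18 h, 37 C; CCF4 readout 460/530 nm; Hill fit → EC50, efficacy vs 0.1 uM dexamethasone = 100%.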

[8] = target: Glucocorticoid receptor (Homo sapiens) (UniProt P04150); assay: qHTS assay for small molecule antagonists of glucocorticoid receptor signaling (AID 588533; active = well fitted inhibition curve with a large enough effect in the signal ratio, with a control signal flat, not every such curve was filed as active; the % refers to the signal ratio;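 also: cells stimulated with 2 nM dexamethasone as agonist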)
Procedure, shortened: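 Antagonist-mode qHTS: compound titrations added to GRE-bla HeLa cells, then dexamethasone 2 nM final; 18 h, 37 C. CCF4 FRET fluorescence normalized to dexamethasone and DMSO; IC50 from Hill fit.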

[9] = target: Peroxisome proliferator-activated receptor delta (Homo sapiens) (UniProt Q03181); assay: qHTS assay for small molecule antagonists of peroxisome proliferator-activated receptor delta signaling (AID 588535; active = well fitted inhibition curve with a large enough effect in the signal ratio, with a control signal flat, not every such curve was filed as active; the % refers to the signal ratio)
Procedure, shortened: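 Compounds tested in titration on PPAR-delta-UAS-bla HEK293T cells grown in charcoal/dextran-stripped serum (2%); beta-lactamase activity read via CCF4 emission at 460 and 530 nm.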

[10] = target: Peroxisome proliferator-activated receptor gamma (Homo sapiens) (UniProt P37231); assay: qHTS assay for small molecule agonists of peroxisome proliferator-activated receptor gamma signaling (AID 588536; active = well fitted curve in the direction sought with a large enough effect in the signal ratio, with a control signal flat, not every such curve was filed as active; the % refers to the signal ratio)
Procedure, shortened: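 Cells were plated and held 6–6.5 h at 37 C, then compounds were added as a titration series. After a further 16 h, CCF4 dye was loaded for 2 h at room temperature and emission at 460/530 nm recorded.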

[11] = target: Voltage-gated inwardly rectifying potassium channel KCNH2 (Homo sapiens) (UniProt Q12809); assay: qHTS Assay for Small Molecule Inhibitors of the Human hERG Channel Activity (AID 588834);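 also: top concentration of the series differs between compounds; lower thallium flux fluorescence means stronger hERG block; nearly all actives have a fitted effect of over 50% in size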
Procedure, shortened: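 Homogeneous FluxOR thallium flux assay using hERG-expressing U2OS cells (BacMam). Compound treatment about 10 minutes preceded stimulation; reduced fluorescence taken as channel block.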

[12] = qHTS assay for small molecule agonists of the antioxidant response element (ARE) signaling pathway (AID 651741; active = well fitted activation curve with a large enough effect in the signal ratio; the % refers to the signal ratio; also: potency is read from the fitted curve at half-maximal effect)
Procedure, shortened: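 Beta-lactamase reporter expression driven by the antioxidant response element in HepG2 cells was detected by fluorescence with LiveBLAzer B/G FRET substrate (2 h, room temperature) following 16 h compound treatment at 37 C.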

[13] = qHTS assay for small molecule activators of the nuclear factor-kappa B (NF-kB) signaling pathway (AID 651749; active = well fitted activation curve with a large enough effect in the signal ratio; the % refers to the signal ratio; also: series mostly up to about 77 µM); conditions: NF-kB-bla ME-180 cells, beta-lactamase FRET ratio, 16 h; stronger effect = higher value
Procedure, shortened: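 Beta-lactamase reporter expression, controlled by NF-kB response elements in ME-180 cells, was quantified fluorometrically via FRET disruption; cells at 2,000/well had been incubated with 23 nL test compound for 16 hr.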

[14] = target: Tumor necrosis factor (Homo sapiens) (UniProt P01375); assay: qHTS assay to identify small molecules that stimulate Tumor Necrosis Factor-alpha (TNF-alpha) secretion (AID 651757; active = well fitted curve in the direction sought with a large enough effect in the signal ratio; the % refers to the signal ratio)
Procedure, shortened: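 THP-1 cells, 3000/well; compound 17 hrs, 37 C; add cryptate/XL665 anti-TNF-alpha antibody pair; 3 hr RT; TR-FRET (HTRF) read of secreted TNF-alpha. Quantitative HTS format.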

[15] = target: Nuclear receptor ROR-gamma (Homo sapiens) (UniProt P51449); assay: qHTS assay for small molecule antagonists of the retinoid-related orphan receptor gamma (ROR-gamma) signaling pathway (AID 651802); also: nearly all actives have a fitted effect of over 60% in size; also: potency is read from the fitted curve at half-maximal effect
Procedure, shortened: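 Luciferase read-out: ONE-Glo luminescence after 30 min at room temperature, following 16hr doxycycline induction at 37C, 5% CO2 of CHO cells with TET-inducible ROR and RORE-LUC reporter; decreased luminescence = reduced reporter activity.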

[16] = qHTS assay for small molecule antagonists of the retinoid-related orphan receptor gamma (ROR-gamma) signaling pathway - cell viability counter screen (AID 720652; active = well fitted curve in the direction sought with a large enough effect in the repeat runs; an effect the other way counts as inactive or inconclusive;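 also: CHO reporter cells with doxycycline-induced ROR-gamma expression; series mostly up to about 92 µM; compound exposure lasted 16 hr before ATP read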)
Procedure, shortened: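 CHO RORE-LUC/TET-ROR line, 1,000 cells/well, 37 C 5% CO2 5 hr; cpd or DMSO + doxycycline induction, 16 hr. CellTiter-Glo, 30 min RT, luminescence = ATP content.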

[17] = qHTS assay for small molecule activators of the human pregnane X receptor (PXR) signaling pathway (AID 720659; call rule not given here)
[18] = MultiTox-Fluor Cytotoxicity Assay - LYMP1-003 - Dead Cells (AID 961); also: nearly all actives have a fitted effect of over 70% in size
Procedure, shortened: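 LYMP1-003 human lymphoblastoid cells (2500/well) exposed to compound 16 h at 37 C in complete medium; dead-cell protease read with bis-AAF-R110 fluorescence (Ex/Em 485/520) after 60 min at room temperature. Normalized to DMSO and 15 uM tetraoctylammonium bromide; AC50 from Hill fit.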

[19] = target: Vitamin D3 receptor (Homo sapiens) (UniProt P11473); assay: qHTS assay for small molecule agonists of vitamin D receptor signaling (AID 588543; calls by dose curve)
Procedure, shortened: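 Measured: β-lactamase reporter activity (CCF4, 405 nm excitation, 460/530 nm emission) in HEK293T VDR-UAS-bla cells after 16 h compound exposure at 37 °C. Normalization against 50 nM 1α,25-dihydroxyvitamin D3 and DMSO; Hill-fit EC50.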

[20] = Cell Viability - LYMP1-002 - Assay at 24 hr (AID 993)
Procedure, shortened: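 CellTiter-Glo luminescence (intracellular ATP) after 24 h compound exposure, 37 C, in LYMP1-002 human lymphoblastoid cells; decreased ATP taken as cytotoxicity. AC50 from standard Hill fit of concentration-response curves.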

Sequence of Peroxisome proliferator-activated receptor gamma (Homo sapiens) (P37231 whole entry, looked up): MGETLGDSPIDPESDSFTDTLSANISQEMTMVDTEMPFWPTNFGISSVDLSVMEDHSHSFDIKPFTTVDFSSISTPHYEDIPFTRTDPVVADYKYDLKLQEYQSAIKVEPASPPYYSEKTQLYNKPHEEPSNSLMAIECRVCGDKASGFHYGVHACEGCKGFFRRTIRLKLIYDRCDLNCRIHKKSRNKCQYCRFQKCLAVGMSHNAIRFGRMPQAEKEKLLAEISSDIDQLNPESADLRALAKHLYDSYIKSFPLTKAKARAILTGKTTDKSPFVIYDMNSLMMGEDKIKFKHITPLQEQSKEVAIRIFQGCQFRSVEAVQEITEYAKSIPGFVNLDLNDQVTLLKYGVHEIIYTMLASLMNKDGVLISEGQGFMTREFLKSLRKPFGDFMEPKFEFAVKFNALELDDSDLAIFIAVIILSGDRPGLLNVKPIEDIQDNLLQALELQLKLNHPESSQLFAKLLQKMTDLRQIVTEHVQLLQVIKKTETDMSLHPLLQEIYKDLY
Sequence of Nuclear receptor ROR-gamma (Homo sapiens) (P51449 whole entry, looked up): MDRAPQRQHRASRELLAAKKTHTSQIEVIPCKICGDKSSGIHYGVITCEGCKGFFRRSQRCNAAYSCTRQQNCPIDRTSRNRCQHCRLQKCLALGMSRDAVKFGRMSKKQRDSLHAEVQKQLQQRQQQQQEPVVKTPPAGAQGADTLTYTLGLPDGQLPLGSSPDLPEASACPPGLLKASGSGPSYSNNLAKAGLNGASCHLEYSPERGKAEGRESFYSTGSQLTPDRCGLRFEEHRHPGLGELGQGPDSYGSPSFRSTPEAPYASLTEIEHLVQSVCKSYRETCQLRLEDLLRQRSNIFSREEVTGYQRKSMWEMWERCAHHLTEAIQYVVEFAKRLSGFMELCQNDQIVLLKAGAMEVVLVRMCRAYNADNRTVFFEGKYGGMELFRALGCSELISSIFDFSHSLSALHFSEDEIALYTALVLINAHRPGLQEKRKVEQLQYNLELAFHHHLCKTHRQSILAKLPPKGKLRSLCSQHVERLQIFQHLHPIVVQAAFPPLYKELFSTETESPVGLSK
Sequence of Estrogen receptor (Homo sapiens) (P03372 whole entry, looked up): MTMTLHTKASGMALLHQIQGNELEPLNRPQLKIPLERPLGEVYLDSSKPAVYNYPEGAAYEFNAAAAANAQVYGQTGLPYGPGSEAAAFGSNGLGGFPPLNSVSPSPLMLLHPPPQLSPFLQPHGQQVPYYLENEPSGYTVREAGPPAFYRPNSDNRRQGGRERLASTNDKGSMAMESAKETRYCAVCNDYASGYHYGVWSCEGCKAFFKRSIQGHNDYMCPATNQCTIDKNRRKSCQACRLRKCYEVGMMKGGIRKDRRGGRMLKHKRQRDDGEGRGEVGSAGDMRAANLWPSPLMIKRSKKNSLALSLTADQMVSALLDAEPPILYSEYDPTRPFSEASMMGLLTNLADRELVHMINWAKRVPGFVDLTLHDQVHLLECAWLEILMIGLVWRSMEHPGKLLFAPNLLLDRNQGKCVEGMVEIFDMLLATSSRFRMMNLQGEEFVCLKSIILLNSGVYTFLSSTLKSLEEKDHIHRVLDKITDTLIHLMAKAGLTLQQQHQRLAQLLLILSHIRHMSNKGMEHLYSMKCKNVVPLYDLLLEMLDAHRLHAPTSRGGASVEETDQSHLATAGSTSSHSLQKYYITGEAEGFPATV
Sequence of Glucocorticoid receptor (Homo sapiens) (P04150 whole entry, looked up): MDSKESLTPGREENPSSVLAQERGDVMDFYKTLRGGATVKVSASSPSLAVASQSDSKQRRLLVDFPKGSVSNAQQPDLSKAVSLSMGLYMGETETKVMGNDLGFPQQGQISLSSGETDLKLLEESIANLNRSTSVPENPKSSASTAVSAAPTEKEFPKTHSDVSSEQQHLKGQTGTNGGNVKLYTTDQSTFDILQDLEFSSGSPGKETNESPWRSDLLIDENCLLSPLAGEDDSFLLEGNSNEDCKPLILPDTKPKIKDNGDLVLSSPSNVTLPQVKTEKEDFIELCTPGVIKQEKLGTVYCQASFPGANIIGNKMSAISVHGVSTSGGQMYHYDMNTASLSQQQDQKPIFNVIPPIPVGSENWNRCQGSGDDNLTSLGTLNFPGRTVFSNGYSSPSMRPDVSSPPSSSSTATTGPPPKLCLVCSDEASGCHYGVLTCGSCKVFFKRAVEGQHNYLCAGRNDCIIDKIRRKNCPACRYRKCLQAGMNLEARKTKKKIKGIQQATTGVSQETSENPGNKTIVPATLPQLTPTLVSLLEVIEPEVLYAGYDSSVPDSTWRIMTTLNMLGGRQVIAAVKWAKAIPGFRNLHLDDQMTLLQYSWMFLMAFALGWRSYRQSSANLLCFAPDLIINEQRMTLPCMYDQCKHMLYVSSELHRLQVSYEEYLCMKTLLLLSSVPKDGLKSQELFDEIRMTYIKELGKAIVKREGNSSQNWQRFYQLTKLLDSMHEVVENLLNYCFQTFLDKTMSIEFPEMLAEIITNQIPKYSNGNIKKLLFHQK
Sequence of Peroxisome proliferator-activated receptor delta (Homo sapiens) (Q03181 whole entry, looked up): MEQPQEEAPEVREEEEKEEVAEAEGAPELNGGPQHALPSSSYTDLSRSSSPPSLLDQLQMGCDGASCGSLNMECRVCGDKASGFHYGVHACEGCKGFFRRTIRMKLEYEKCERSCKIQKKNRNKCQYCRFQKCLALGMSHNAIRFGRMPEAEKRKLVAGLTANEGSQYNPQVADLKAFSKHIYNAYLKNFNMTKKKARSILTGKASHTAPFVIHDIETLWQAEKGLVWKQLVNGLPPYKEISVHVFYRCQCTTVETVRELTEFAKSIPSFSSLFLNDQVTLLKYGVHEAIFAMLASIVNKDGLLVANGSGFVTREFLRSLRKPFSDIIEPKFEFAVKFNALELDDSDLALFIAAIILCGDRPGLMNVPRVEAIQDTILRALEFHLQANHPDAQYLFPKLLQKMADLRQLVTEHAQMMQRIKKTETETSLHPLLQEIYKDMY
Sequence of Tumor necrosis factor (Homo sapiens) (P01375 whole entry, looked up): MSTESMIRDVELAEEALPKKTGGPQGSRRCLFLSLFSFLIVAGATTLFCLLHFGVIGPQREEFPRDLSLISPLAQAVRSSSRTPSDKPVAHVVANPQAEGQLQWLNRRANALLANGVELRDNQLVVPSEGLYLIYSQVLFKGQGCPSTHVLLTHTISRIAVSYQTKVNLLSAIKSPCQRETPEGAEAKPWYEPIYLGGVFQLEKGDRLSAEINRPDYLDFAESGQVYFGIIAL
Sequence of Voltage-gated inwardly rectifying potassium channel KCNH2 (Homo sapiens) (Q12809 whole entry, looked up): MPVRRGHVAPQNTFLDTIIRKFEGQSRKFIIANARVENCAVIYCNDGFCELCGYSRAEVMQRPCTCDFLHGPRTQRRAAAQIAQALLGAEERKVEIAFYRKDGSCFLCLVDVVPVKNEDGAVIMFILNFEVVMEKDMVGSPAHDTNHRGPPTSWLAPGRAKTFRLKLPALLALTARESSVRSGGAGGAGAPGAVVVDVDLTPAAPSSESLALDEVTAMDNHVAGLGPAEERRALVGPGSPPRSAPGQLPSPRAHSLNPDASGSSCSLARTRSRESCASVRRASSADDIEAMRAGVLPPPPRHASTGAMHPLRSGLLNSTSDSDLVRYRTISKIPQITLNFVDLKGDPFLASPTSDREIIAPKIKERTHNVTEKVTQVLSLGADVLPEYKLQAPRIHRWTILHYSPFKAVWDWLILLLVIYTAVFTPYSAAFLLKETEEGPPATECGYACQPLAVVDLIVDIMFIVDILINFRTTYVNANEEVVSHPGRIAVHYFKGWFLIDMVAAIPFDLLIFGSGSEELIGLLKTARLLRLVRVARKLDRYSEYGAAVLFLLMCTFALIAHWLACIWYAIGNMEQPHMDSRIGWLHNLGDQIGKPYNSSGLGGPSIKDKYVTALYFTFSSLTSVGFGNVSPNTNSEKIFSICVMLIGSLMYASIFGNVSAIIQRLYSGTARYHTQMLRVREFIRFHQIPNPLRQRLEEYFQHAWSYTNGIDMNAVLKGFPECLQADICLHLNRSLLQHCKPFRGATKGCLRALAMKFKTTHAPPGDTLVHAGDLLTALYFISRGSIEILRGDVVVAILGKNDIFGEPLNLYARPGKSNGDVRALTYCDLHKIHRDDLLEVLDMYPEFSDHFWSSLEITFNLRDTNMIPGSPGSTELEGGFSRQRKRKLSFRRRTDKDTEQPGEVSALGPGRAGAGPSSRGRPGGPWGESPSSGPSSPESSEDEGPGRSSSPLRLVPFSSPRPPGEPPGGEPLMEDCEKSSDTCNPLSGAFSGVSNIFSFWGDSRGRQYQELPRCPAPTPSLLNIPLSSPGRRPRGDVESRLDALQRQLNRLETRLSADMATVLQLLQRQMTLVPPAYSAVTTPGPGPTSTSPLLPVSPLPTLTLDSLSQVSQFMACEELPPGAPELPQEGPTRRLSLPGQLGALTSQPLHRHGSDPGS
Sequence of Cytochrome P450 3A4 (Homo sapiens) (P08684 whole entry, looked up): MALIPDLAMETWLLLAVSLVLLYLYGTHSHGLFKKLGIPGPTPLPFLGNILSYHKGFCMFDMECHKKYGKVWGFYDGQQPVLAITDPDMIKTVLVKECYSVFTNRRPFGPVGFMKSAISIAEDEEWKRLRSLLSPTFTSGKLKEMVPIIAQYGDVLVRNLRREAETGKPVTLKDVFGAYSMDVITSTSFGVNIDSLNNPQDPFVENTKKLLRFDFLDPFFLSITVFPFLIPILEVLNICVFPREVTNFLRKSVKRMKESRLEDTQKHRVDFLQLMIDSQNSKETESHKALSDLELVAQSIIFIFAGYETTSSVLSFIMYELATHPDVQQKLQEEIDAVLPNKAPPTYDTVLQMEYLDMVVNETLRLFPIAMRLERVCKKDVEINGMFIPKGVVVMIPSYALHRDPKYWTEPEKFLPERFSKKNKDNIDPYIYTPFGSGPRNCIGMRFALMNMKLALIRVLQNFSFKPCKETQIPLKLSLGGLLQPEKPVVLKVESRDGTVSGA

| SMILES | Potency [1] | outcome [2] | Potency [3] | Potency [4] | outcome [5] | Potency [6] | activation [7] | Potency [8] | outcome [9] | outcome [10] | Potency [11] | Potency [12] | activation [13] | Potency [14] | Potency [15] | Potency [16] | outcome [17] | Potency [18] | Potency [19] | Potency [20] |
| --- | --- | --- | --- | --- | --- | --- | --- | --- | --- | --- | --- | --- | --- | --- | --- | --- | --- | --- | --- | --- |
| O=C(Cl)c1ccc([N+](=O)[O-])cc1 | inactive | inactive | inactive | inactive | inactive | inactive | -2.19% (inactive) | inactive | inactive | inactive | inactive | inactive | -1.16% (inactive) | inactive | inactive | inactive | inactive |  |  |  |
| O=[N+]([O-])c1cc(N(CCO)CCO)ccc1NCCO |  | inactive | inactive | inactive | inactive | inactive |  |  | inactive |  | inactive | inactive | -0.608% (inactive) and 1.27% (inactive) |  | inactive | inactive | inactive | inactive | inactive |  |
| CCN(CC)c1ccc(N)cc1 | inactive | inactive |  | inactive |  |  | 8.72% (inactive) |  |  |  |  | 37.6 µM (active) | 0.867% (inactive) |  | 37.6 µM (active) | inactive |  |  | inactive |  |
| Cc1cc2nc(N)sc2cc1C |  |  | 15.8 µM (active) | inactive |  |  | -1.47% (inactive) |  |  | inactive | inactive |  | -0.263% (inactive) | inactive | inactive | inactive |  | inactive | inactive |  |
| Cc1cc(-c2ccc(N=Nc3cc(S(=O)(=O)O)c4ccccc4c3N)c(C)c2)ccc1N=Nc1cc(S(=O)(=O)O)c2ccccc2c1N | 25.1 µM (active) |  |  |  | inactive | inactive |  |  | inactive |  | inactive |  |  |  | inactive | inactive | inactive |  | inactive | inactive |
| Nc1ccc2c(c1)C(=O)c1ccccc1C2=O |  |  | 2.51 µM (active) |  | inactive |  | -3.44% (inactive) and 1.5% (inactive) | inactive | inactive | inactive | inactive | 10.6 µM (active) and 48.6 µM (active) | 1.2% (inactive) and -1.21% (inactive) |  | inactive | inactive |  | inactive |  | inactive |
| c1ccc(Nc2cccc3ccccc23)cc1 |  |  |  |  |  |  |  |  | inactive |  |  |  |  | inactive | inactive |  |  | inactive |  |  |
| Cc1c2ccccc2c(C)c2c1ccc1ccccc12 |  | inactive |  |  | inactive | 4.47 µM (active) and 15.8 µM (active) |  |  |  |  | inactive | 10.6 µM (active) and 24.3 µM (active) |  | inactive | 13.3 µM (active) |  |  |  |  | inactive |
| Cc1ccc(S(N)(=O)=O)cc1 |  | inactive | inactive |  |  |  | 1.06% (inactive) and -7.61% (inactive) | inactive | inactive | inactive | inactive | inactive and 68.6 µM (active) | 1.55% (inactive) and -0.345% (inactive) |  |  | inactive | inactive |  | inactive | inactive |
| O=[N+]([O-])c1cc(Cl)c(Cl)c(Cl)c1Cl | inactive |  | inactive |  |  |  | 0.473% (inactive) |  | inactive |  | inactive | 29.8 µM (active) | -0.62% (inactive) | inactive | 33.5 µM (active) |  | inactive |  | inactive | inactive |
| O=[N+]([O-])c1cccc(I)c1 | inactive | inactive | inactive |  | inactive | inactive | -12.6% (inactive) | inactive | inactive | inactive | inactive | inactive | -0.0255% (inactive) | inactive | inactive | inactive | inactive |  | inactive | inactive |
| S=C(NC1CCCCC1)NC1CCCCC1 | inactive | inactive |  |  | inactive | inactive | 9% (inactive) |  | inactive | inactive | inactive | 66.8 µM (active) | -0.887% (inactive) | inactive | inactive | inactive |  |  | inactive | inactive |
| O=C(O)/C=C/c1ccc(/C=C/C(=O)O)cc1 |  |  | inactive | inactive |  |  | 12.3% (inactive) | inactive | inactive | inactive |  | inactive | -0.449% (inactive) |  | inactive | inactive | inactive |  |  | inactive |
| Oc1cc(Cl)cc(Cl)c1Cl | inactive | inactive | inactive |  | inactive | inactive |  |  |  |  | inactive |  |  |  |  | inactive | inactive | inactive | inactive | inactive |
| CC(=O)OC(C(=O)c1ccccc1)c1ccccc1 (stereo not drawn) | inactive |  |  |  | inactive | inactive | 8.92% (inactive) | inactive |  | inactive | inactive |  | 0.305% (inactive) | inactive |  | inactive | inactive | inactive |  |  |
| O=C1c2ccccc2C(=O)C1(O)O | inactive | inactive | inactive | inactive | inactive | inactive |  |  |  |  | inactive | 66.8 µM (active) | -0.508% (inactive) | inactive |  |  | inactive | inactive | inactive | inactive |
